From PubChem BioAssay

Biological target: E3 ubiquitin-protein ligase XIAP (Homo sapiens) (UniProt P98170)
Assay: small molecules binding XIAP protein – biophysical, small-molecule microarray, fluorescence 635 nm, primary screen (AID 1181);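 further: score merges 667 nm emission and signal to noise over triplicate slides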
Conditions: higher = more signal

Sequence of E3 ubiquitin-protein ligase XIAP (Homo sapiens) (P98170 whole entry, looked up): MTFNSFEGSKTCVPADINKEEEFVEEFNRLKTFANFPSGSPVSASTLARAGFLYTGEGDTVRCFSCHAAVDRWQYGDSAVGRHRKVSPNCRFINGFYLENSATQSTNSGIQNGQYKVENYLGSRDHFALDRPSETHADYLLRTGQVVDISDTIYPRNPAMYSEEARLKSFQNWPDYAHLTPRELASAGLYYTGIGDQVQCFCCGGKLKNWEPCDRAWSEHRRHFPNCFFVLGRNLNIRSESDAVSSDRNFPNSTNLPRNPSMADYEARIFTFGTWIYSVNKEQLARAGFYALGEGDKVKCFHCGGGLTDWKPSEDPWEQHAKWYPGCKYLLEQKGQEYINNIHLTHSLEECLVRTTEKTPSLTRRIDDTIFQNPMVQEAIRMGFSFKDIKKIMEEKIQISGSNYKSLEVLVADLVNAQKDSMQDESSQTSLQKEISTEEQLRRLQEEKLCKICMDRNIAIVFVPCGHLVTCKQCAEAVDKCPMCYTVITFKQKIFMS

Compound	composite z-score
[N-]=[N+]=Nc1ccccc1C[C@]1(C(=O)NCc2ccccc2)COC(c2ccc(OCCCO)cc2)=N1	0.212
C=CCNC(=O)[C@H]1[C@@H]2C(=O)O[C@@H](c3ccccc3)[C@@H](c3ccccc3)N2[C@@H](c2ccc(OCCO)cc2)[C@]12C(=O)Nc1ccc(C#CCNC(N)=O)cc12	-0.163
CCOC(=O)C[C@H]1[C@H](OC(=O)c2ccccc2-c2ccccc2)[C@@H](NC(=O)c2ccc3ccccc3n2)c2cc(OCCCO)ccc2N1C(=O)c1ccccc1	0.0153
C[C@@H]1ON(c2ccc(I)cc2)[C@H](c2ccc(OC(=O)OC(C)(C)C)cc2)[C@H]1C(=O)N1C(=O)OC[C@H]1Cc1ccccc1	-0.0448
CN1C(=O)[C@@H]2[C@@H](CC(COc3ccccc3)=C([C@H](O)CCc3ccccc3)[C@@H]2CO)C1=O	0.0178
NC(=O)N1C(=O)C2C(C1=O)C1C=C(CCCO)C2C(C2CC2)N1Cc1cccc(OC(F)(F)F)c1 (stereo unspecified)	0.312
O=C(N1CCOCC1)[C@@]1(CCS(=O)(=O)c2ccccc2)N=C(c2ccc(OCCCO)cc2)O[C@H]1c1ccccc1	0.3
C=C(COC)C(=O)CC[C@H](OC(C)=O)c1ccc(OCCO)cc1	-0.326
COc1ccc(C(O)C2C=CC3C(=O)N(c4ccccc4)C(=O)C3N2Nc2ccccc2)cc1 (stereo unspecified)	0.438
O=C1C2C=CC(C(O)C=Cc3ccc([N+](=O)[O-])cc3)N(Nc3ccccc3)C2C(=O)N1c1ccccc1 (stereo unspecified)	-0.0103
CCN(CC)c1ccc(N2CC=CC34O[C@@H]5C=CCCOC(=O)C5[C@H]3C(=O)N(CCO)[C@@H]4C2=O)cc1 (stereo partly specified)	0.0074
